Tau fibril FP = tau fibrillization inhibition (FP); P10636; 280,000 compounds, 0.39% hits; K18 P301L tau heparin fibrillization, Alexa594 FP, 6 h; Potency, µM (titrated, usually from 57.7 µM), most hits filed as inhibitors; also: nearly all actives have a fitted effect of over 55% in size
Target sequence (P10636 561-689 P618L limits assumed): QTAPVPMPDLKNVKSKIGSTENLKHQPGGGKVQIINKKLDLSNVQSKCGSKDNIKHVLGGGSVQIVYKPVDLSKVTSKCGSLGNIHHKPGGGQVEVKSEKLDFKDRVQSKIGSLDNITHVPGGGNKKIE
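Steps: dispense K18 P301L tau (15 uM plus 0.24 uM Alexa 594 tracer, final) in pH 7 sodium acetate; add compound; add heparin (20 uM final); incubate 6 hr, 37 C; add ThT (30 uM final); after 1 hr ambient, read FP.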
RORg inh = blocks mouse ROR gamma transcriptional activity. P51450. Drosophila S2 Gal4-RORgamma UAS-luciferase reporter, 20 h. Potency, µM (series often up to 53.6 µM), most hits filed as inhibitors. 310,000 compounds, 5.4% hits; also: nearly all actives have a fitted effect of over 60% in size
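Stably transfected Drosophila Schneider cells are the test system, with ROR gamma fused to Gal4 and luciferase under UAS control; luminescence is read after 20 hr of 700 uM copper sulfate induction at ambient temperature.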
Gal4-VP16 FLuc = inhibits Gal4-VP16 luciferase reporter, ROR gamma counter-screen; Drosophila S2 Gal4-VP16 UAS-luciferase, luminescence, 20 h; Potency, µM (series often up to 53.6 µM), usual class: inhibitors; 310,000 compounds, 3.5% hits; AID 2546;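 also: Gal4-VP16 expression switched on by copper sulfate through the metallothionein promoter; nearly all actives have a fitted effect of over 50% in size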
Tau fluor cs = counter-screen for tau fibril formation inhibitors; AID 1463; 280,000 compounds, 0.93% hits; tau K18 P301L Alexa594 fluorescence, heparin fibrillization; Potency, µM (titrated, usually from 57.7 µM); also: nearly all actives have a fitted effect of over 55% in size
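Human tau K18 P301L (15 uM unlabeled, 0.24 uM Alexa 594-labeled) in 100 mM sodium acetate pH 7 with 20 uM heparin, 6 hr at 37 C. ThT 30 uM added, 1 hr ambient; Alexa 594 FP and total fluorescence read at 555/632 nm.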
Tau fibril ThT = blocks human tau fibril formation measured by thioflavin T; P10636; recombinant tau K18 P301L (four-repeat tau fragment), heparin-induced fibrillization, ThT fluorescence; Potency, µM (doses to about 57.4 µM), actives largely listed as inhibitors; 270,000 compounds, 2.1% hits; also: nearly all actives have a fitted effect of over 55% in size
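Heparin-induced fibrillization of the P301L-mutant K18 repeat-domain fragment of human tau was followed by ThT binding in quantitative high-throughput format.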
A number is an active result; . = inactive; ? = inconclusive; / = no result shown; [ ] = remark or other dose. A selection: hits, their analogues and other compounds. The true share with any hit is near 7.3%. Calls follow the shape of the dose curve; as a rule, active = well fitted curve in the direction sought with a large enough effect; inconclusive = small, poorly fitted or top-dose-only effect, or another doubt; inactive = no such curve, though single readings can be large; an effect the other way counts as inactive or inconclusive.

SMILES	Tau fibril FP	RORg inh	Gal4-VP16 FLuc	Tau fluor cs	Tau fibril ThT
Cc1ccc(NC(=O)Cn2c(=O)n(CCC(=O)NCc3ccccc3Cl)c(=O)c3ccccc32)c(C)c1	?	/	/	.	.
O=C1CC(Sc2nnnn2C2CCCCC2)C(=O)N1c1ccccc1 (configuration not stated)	.	?	5.01µM	.	?
S=c1[nH]nc(CN2CCCCC2)n1-c1ccc(Cl)cc1	.	7.1µM	?	.	.
S=C(Nc1cccc(Cl)c1)Nc1cccc2cnccc12	.	.	.	.	.
CCCn1c(SCC(O)c2ccccc2)nc2ccccc21 (configuration not stated)	.	/	/	.	.
Cc1csc(NC(=O)c2cnc3ccccc3n2)n1	/	11.2µM	?	/	/
CC1CCN(S(=O)(=O)c2ccc3nc(NCc4ccc(N(C)C)cc4)ccc3c2)CC1	.	/	/	?	?
COc1cccc(/C=N/NC(=O)CCc2ccccc2)c1	.	.	.	.	.
Cc1ccc(Nc2nn3c(=O)c4cc5c(cc4nc3s2)OCO5)cc1Cl	.	/	/	.	?
N#C/C(=C\c1ccccc1)C(=O)Nc1sc2c(c1C(N)=O)CCC2	.	/	/	.	1.4µM
CCc1cccc(CC)c1N(COC)C(=O)Cn1c(CC)nc2ccccc21	.	/	/	.	.
O=C(CCNS(=O)(=O)c1cccs1)NC1CCN(Cc2ccccc2)CC1	.	.	.	.	.
COc1ccc(S(=O)(=O)N(C)c2ccc(C(=O)Nc3c(C)n(C)n(-c4ccccc4)c3=O)cc2)cc1	/	.	.	/	/
Cc1ccc(-c2csc(N)n2)s1	?	.	.	.	31.6µM
CC(=O)c1cccc(NC(=S)NCCc2ccc(Cl)cc2)c1	?	13µM	?	?	.
Cc1ccc(SCC(c2ccccc2)N2CCN(CCc3ccccc3)CCC2=O)cc1 (configuration not stated)	/	?	.	/	/
Cc1cc(C)c2c(N)c(C(=O)C(C)(C)C)sc2n1	.	.	.	.	.
Cn1ccnc1SCC(=O)NC1CCCCC1	.	.	.	.	.
COc1ccc(-c2ccc(CCC(=O)O)n2CC(=O)Nc2ccccc2C)cc1	/	.	.	/	/
Cc1ccc(NN2C(=O)C=C(c3ccc(Cl)cc3)C2=O)cc1	.	7.1µM	8.9µM	.	?
CN(C)C(=O)/N=N/C(=O)N(C)C	14.1µM	/	/	.	7.94µM
O=C(Cc1ccc(Cl)c(Cl)c1)Nc1ccc2[nH]c(=O)[nH]c2c1	.	.	.	.	.
CC(C)(C)c1ccc(C(=O)N2CCCC2)s1	.	.	.	.	.
COc1cc(/C=C2/SC(=S)N(CC(=O)Nc3nc4ccccc4s3)C2=O)cc(OC)c1OC	.	10µM	.	?	?
C=CCSc1cc(C)nc2c(-c3ccccc3)cnn12	.	10µM	?	?	.
SMILES	Tau fibril FP	RORg inh	Gal4-VP16 FLuc	Tau fluor cs	Tau fibril ThT
O=C(Cc1ccccc1)Nc1ccc(NC(=O)c2ccco2)nc1	.	.	.	.	.
COc1ccc(NC(=S)NCCCCCC(=O)C[N+](=O)[O-])cc1	.	4.47µM	?	.	?
Oc1ccc(CN2CCc3ccccc3C2)c2cccnc12	.	1µM	?	.	?
CC(C)c1ccc(/C=N/NC(=O)CC(=O)NCc2ccccc2)cc1	.	.	.	.	.
COc1ccc(Br)cc1C(=O)NCc1cccnc1	.	.	.	.	.
CC(C)Oc1cc2oc(=O)c3c(c2cc1Cl)CCC3	.	.	.	.	.
O=C1C(NS(=O)(=O)c2ccccc2)=C(N2CCN(c3ccc(F)cc3)CC2)C(=O)c2ccccc21	.	.	.	10µM[quencher]	6.3µM
CCn1c(C)nc2cc(C(=O)N/N=C(\C)c3ccccc3O)ccc21	.	0.63µM	0.63µM	.	?
CCc1nnc(NC(=O)CSc2nc3cccnc3n2C2CCCCC2)s1	.	10µM	?	.	.
O=C(NC1CCCC1)C(c1ccncc1)N(C(=O)Cn1nnc(-c2ccccc2F)n1)c1cccc(F)c1 (configuration not stated)	/	.	.	/	/
